Publication PMC7862700, “An all-to-all approach to the identification of sequence-specific readers for epigenetic DNA modifications on cytosine”

Legend:
Test in all cases: DAPPL (digital affinity profiling via proximity ligation, sequencing); 10 mM Tris-HCl pH 7.5, 50 mM NaCl, 1 mM DTT, 4% glycerol, room temperature, 30 min; GST-TFs on glutathione beads, 16-mer random dsDNA library, 0.1% formaldehyde crosslink after washing; high values mean tight binding
FLI1 = target: T1, FLI1 (Homo sapiens, UniProt Q01543 1-452); conditions: protein: recombinant; tags: N-terminal GST; dsDNA, one strand shown
T1 sequence: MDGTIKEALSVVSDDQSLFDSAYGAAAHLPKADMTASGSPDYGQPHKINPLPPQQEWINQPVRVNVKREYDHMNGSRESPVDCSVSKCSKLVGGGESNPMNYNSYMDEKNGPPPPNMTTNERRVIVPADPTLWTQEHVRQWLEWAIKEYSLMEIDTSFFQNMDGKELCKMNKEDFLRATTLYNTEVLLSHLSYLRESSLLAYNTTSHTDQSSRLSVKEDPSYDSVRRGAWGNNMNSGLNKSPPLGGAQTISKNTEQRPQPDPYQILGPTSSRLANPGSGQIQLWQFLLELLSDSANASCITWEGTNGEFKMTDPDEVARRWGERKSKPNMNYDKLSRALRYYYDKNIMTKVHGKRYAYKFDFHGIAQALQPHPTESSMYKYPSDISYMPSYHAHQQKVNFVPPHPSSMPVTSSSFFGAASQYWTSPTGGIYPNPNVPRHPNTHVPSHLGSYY
How it was run: (§1)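 A tag-only sample was pooled with DNA-barcoded human transcription factors that had been expressed in yeast as GST fusions and captured on glutathione beads. The pools were incubated for 30 min at room temperature with 200 nmole of a random double-stranded 16-mer DNA library in Tris/NaCl/DTT/glycerol buffer, then washed, crosslinked with 0.1% formaldehyde, proximity-ligated (BsaI/T4 ligase, 1 h, 37 °C), PCR-amplified and sequenced on an Illumina NextSeq500. Binding signal is each hexamer's read frequency for a factor divided by its frequency for the tag-only sample.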

ELK1 = target: T2, ELK1 (Homo sapiens, UniProt P19419 1-428); conditions: protein: recombinant; tags: N-terminal GST; dsDNA, one strand shown
T2 sequence: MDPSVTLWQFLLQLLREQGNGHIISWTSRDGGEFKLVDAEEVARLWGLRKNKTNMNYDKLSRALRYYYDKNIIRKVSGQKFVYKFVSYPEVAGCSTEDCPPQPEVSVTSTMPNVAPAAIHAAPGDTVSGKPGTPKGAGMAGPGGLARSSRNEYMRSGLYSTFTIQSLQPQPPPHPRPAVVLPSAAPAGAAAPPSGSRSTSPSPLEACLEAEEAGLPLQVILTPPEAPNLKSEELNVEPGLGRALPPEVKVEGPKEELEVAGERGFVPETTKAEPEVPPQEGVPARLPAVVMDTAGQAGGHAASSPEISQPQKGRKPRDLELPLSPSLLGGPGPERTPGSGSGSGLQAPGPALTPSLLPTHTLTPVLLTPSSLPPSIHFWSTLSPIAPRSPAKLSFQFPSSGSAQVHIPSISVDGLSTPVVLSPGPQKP
How it was run: as §1

GABPA = target: T3, GABPA (Homo sapiens, UniProt Q06546 1-454); conditions: protein: recombinant; tags: N-terminal GST; dsDNA, one strand shown
T3 sequence: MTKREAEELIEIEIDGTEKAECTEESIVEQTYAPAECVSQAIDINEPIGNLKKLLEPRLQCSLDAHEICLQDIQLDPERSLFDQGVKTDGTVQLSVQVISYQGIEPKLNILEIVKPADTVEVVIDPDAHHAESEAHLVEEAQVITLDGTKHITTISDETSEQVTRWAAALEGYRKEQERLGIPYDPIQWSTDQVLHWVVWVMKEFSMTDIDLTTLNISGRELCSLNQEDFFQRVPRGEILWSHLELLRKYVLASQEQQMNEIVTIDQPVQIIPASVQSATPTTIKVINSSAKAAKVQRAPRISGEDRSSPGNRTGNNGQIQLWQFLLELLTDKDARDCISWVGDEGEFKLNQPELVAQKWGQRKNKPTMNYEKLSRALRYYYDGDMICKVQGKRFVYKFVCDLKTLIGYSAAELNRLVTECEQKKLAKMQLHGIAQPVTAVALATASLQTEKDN
How it was run: as §1

ERG = target: T4, ERG (Homo sapiens, UniProt P11308 1-479); conditions: protein: recombinant; tags: N-terminal GST; dsDNA, one strand shown
T4 sequence: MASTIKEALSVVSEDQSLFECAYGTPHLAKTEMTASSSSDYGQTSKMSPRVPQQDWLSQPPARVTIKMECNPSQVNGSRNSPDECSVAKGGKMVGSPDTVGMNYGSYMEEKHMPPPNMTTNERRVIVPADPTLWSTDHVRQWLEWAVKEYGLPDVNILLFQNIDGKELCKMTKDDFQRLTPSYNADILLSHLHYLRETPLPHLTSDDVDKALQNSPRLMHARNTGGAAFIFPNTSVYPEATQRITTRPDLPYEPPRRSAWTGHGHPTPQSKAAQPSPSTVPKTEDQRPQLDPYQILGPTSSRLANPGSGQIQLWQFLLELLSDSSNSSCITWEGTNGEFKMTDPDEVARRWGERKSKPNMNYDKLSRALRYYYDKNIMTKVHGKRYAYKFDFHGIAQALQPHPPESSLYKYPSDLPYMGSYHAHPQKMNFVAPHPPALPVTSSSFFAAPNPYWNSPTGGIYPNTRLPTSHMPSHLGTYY
How it was run: as §1

ELF1 = ELF1 (Homo sapiens, UniProt P32519 1-619); conditions: protein: recombinant; tags: N-terminal GST; dsDNA, one strand shown
Sequence of ELF1 (P32519 whole entry): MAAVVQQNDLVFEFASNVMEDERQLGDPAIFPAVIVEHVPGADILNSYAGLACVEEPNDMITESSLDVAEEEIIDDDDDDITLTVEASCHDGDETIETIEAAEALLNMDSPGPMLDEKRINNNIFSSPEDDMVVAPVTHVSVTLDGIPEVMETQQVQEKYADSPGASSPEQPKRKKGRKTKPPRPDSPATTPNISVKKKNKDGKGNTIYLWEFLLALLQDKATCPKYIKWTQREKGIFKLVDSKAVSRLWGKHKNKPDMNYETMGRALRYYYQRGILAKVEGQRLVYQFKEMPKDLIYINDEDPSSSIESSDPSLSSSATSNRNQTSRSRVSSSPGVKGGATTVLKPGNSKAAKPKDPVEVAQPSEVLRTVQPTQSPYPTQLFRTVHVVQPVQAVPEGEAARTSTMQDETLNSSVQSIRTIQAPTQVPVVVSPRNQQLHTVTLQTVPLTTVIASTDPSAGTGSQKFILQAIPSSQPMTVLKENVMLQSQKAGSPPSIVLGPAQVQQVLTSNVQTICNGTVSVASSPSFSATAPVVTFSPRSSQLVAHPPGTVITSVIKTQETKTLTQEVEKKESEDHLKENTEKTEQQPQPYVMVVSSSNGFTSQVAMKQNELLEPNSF
How it was run: as §1

EHF = target: T5, EHF (Homo sapiens, UniProt Q9NZC4 1-300); conditions: protein: recombinant; tags: N-terminal GST; dsDNA, one strand shown
T5 sequence: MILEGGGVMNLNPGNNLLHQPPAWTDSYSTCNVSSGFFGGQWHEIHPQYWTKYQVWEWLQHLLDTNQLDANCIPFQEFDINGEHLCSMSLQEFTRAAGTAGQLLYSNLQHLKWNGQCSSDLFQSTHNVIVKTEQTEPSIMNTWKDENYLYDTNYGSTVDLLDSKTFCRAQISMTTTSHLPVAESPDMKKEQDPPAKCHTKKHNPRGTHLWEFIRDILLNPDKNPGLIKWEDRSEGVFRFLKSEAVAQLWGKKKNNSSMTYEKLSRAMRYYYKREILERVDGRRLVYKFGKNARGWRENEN
How it was run: as §1

SPI1 = SPI1 (Homo sapiens, UniProt P17947 1-270); conditions: protein: recombinant; tags: N-terminal GST; dsDNA, one strand shown
How it was run: as §1

SPIB = SPIB (Homo sapiens, UniProt Q01892 1-262); conditions: protein: recombinant; tags: N-terminal GST; dsDNA, one strand shown
Sequence of SPIB (Q01892 whole entry): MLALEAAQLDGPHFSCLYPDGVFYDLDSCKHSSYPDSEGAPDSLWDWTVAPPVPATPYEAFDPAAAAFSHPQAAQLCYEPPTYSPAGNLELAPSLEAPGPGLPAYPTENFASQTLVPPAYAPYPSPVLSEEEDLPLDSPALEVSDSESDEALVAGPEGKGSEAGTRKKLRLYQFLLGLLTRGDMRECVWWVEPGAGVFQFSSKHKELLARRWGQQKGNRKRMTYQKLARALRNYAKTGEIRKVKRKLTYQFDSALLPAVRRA
How it was run: as §1

ELK3 = target: T6, ELK3 (Homo sapiens, UniProt P41970 1-407); conditions: protein: recombinant; tags: N-terminal GST; dsDNA, one strand shown
T6 sequence: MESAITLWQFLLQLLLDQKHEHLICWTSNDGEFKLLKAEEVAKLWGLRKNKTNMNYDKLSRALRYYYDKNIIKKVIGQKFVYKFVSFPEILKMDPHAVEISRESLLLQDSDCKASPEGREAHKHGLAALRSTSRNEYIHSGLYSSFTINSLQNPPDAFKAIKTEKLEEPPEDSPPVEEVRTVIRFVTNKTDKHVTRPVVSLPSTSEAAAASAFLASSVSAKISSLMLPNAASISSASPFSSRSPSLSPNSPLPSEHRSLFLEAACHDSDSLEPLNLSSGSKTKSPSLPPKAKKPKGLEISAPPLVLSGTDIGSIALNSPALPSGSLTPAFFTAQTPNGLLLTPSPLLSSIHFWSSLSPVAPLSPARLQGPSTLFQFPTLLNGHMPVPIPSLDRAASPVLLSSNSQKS
How it was run: as §1

FEV = target: T7, FEV (Homo sapiens, UniProt Q99581 1-238); conditions: protein: recombinant; tags: N-terminal GST; dsDNA, one strand shown
T7 sequence: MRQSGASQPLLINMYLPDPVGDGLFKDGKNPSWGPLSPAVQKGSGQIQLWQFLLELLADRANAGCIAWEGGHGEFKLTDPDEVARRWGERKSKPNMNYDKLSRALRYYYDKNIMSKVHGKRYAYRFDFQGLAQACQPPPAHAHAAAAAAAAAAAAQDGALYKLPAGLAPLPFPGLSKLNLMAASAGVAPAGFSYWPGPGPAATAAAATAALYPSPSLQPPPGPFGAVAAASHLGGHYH
How it was run: as §1

ETV5 = ETV5 (Homo sapiens, UniProt P41161 1-510); conditions: protein: recombinant; tags: N-terminal GST; dsDNA, one strand shown
Sequence of ETV5 (P41161 whole entry): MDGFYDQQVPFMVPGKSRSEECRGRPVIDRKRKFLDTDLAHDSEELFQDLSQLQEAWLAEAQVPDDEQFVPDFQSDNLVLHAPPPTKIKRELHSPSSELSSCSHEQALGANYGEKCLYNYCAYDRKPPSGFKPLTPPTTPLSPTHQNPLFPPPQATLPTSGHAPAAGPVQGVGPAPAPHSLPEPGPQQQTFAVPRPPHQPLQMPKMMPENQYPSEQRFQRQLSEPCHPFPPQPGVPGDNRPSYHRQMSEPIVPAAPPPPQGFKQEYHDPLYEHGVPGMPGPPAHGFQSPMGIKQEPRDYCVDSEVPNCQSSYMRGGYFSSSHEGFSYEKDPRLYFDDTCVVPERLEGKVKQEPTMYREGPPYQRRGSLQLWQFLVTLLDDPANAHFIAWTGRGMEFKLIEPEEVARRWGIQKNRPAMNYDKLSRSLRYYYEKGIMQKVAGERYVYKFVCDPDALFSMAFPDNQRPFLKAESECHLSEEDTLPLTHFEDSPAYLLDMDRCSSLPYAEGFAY
How it was run: as §1

HSF1 = HSF1 (Homo sapiens, UniProt Q00613 1-529); conditions: protein: recombinant; tags: N-terminal GST; chain copies: 3; dsDNA, one strand shown
Sequence of HSF1 (Q00613 whole entry): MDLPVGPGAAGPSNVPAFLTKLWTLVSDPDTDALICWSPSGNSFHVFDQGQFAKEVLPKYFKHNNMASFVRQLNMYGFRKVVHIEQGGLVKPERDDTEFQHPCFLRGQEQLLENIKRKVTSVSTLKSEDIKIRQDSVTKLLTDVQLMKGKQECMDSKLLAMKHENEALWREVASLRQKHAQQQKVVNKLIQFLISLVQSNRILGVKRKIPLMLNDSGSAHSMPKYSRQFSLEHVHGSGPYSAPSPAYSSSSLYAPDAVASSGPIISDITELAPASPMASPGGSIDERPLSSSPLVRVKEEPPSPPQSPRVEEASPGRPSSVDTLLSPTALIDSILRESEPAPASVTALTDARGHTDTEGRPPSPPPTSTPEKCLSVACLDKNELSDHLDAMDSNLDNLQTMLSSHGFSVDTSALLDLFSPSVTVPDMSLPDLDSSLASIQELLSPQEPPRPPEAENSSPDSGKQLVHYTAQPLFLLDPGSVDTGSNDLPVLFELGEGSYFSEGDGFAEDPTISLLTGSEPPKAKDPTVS
How it was run: as §1

SPIC = target: T8, SPIC (Homo sapiens, UniProt Q8N5J4 1-248); conditions: protein: recombinant; tags: N-terminal GST; dsDNA, one strand shown
T8 sequence: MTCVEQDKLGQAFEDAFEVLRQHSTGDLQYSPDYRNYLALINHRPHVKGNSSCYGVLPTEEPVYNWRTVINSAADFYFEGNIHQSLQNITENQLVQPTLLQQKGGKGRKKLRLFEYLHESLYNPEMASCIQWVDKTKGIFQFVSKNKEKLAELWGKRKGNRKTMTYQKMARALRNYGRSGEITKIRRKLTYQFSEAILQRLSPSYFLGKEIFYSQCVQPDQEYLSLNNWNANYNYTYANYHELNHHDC
How it was run: as §1

ELF4 = ELF4 (Homo sapiens, UniProt Q99607 1-663); conditions: protein: recombinant; tags: N-terminal GST; dsDNA, one strand shown
Sequence of ELF4 (Q99607 whole entry): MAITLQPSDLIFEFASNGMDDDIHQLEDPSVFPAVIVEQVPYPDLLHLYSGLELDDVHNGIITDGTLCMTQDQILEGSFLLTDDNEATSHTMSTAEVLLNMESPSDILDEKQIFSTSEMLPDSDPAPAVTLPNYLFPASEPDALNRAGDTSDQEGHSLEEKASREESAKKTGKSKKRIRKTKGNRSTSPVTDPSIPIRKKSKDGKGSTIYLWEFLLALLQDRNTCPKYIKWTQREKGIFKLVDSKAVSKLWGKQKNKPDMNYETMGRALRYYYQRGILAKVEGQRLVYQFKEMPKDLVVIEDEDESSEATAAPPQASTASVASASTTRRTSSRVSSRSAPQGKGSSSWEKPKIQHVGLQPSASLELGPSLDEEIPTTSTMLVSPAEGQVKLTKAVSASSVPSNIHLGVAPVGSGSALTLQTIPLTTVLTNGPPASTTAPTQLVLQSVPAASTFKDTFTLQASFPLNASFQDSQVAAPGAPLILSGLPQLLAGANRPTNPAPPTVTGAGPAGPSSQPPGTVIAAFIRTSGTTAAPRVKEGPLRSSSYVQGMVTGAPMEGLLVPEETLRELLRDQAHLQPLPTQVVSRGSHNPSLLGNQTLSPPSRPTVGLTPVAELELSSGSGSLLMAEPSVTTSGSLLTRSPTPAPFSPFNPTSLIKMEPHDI
How it was run: as §1

ELK4 = target: T9, ELK4 (Homo sapiens, UniProt P28324-2 1-405); conditions: protein: recombinant; tags: N-terminal GST; dsDNA, one strand shown
T9 sequence: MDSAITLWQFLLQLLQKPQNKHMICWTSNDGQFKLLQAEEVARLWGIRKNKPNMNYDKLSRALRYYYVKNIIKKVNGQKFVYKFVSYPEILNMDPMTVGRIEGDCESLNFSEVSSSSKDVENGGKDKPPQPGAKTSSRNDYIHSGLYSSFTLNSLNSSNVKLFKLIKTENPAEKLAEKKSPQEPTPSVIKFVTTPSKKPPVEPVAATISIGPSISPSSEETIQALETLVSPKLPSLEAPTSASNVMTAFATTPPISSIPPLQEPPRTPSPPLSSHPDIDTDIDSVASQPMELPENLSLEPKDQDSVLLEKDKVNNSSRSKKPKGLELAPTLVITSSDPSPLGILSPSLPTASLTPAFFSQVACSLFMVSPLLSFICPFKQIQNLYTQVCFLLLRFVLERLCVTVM
How it was run: as §1

ETV2 = target: T10, ETV2 (Homo sapiens, UniProt O00321 1-342); conditions: protein: recombinant; tags: N-terminal GST; dsDNA, one strand shown
T10 sequence: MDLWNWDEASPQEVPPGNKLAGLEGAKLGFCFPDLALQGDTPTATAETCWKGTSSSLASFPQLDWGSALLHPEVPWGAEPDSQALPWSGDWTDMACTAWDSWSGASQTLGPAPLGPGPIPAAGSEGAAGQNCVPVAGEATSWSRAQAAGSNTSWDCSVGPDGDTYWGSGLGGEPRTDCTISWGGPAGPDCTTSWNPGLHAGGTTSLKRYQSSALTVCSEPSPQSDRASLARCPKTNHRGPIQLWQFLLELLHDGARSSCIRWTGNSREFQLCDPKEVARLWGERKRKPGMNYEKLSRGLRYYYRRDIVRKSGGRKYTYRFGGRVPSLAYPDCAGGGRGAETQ
How it was run: as §1

ELF3 = target: T11, ELF3 (Homo sapiens, UniProt P78545 1-371); conditions: protein: recombinant; tags: N-terminal GST; dsDNA, one strand shown
T11 sequence: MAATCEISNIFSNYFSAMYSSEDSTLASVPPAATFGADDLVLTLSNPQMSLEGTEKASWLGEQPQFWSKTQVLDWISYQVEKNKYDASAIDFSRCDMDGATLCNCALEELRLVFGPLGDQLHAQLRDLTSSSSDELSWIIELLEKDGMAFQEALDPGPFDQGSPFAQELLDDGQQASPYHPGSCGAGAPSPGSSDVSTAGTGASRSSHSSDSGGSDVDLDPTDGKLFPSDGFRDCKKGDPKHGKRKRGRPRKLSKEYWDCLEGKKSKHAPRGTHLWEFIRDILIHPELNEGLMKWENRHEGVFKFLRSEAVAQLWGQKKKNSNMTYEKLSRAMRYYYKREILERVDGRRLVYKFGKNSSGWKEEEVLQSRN
How it was run: as §1

CRX = CRX (Homo sapiens, UniProt O43186 1-299); conditions: protein: recombinant; tags: N-terminal GST; dsDNA, one strand shown
Sequence of CRX (O43186 whole entry): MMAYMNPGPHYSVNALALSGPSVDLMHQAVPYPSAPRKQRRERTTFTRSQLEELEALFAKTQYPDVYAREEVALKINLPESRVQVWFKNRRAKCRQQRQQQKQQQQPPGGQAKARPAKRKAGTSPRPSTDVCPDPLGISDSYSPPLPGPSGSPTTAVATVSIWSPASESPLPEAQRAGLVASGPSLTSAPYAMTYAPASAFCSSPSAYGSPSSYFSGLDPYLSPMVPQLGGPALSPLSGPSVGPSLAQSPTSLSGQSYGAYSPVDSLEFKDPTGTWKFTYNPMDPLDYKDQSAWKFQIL
How it was run: as §1

ETV1 = ETV1 (Homo sapiens, UniProt P50549 1-477); conditions: protein: recombinant; tags: N-terminal GST; dsDNA, one strand shown
Sequence of ETV1 (P50549 whole entry): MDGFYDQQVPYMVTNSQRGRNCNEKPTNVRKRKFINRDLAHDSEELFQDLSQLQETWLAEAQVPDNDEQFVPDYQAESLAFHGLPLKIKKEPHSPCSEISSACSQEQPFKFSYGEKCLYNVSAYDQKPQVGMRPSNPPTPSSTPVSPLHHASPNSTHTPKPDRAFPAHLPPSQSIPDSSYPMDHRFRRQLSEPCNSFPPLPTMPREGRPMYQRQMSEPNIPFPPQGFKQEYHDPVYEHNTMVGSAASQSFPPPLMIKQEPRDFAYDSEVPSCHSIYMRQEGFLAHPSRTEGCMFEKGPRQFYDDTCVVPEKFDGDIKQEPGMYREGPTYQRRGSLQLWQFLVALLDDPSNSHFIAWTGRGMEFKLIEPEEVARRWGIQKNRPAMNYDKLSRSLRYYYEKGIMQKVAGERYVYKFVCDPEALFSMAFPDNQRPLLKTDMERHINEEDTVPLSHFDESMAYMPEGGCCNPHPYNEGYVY
How it was run: as §1

## ATCCTG
FLI1
  binding signal: 1.38 fold enrichment (6-mer frequency, TF over GST control)
ELK1
  binding signal: 1.43 fold enrichment (6-mer frequency, TF over GST control)
GABPA
  binding signal: 1.34 fold enrichment (6-mer frequency, TF over GST control)
ERG
  binding signal: 1.62 fold enrichment (6-mer frequency, TF over GST control)
ELF1
  binding signal: 1.36 fold enrichment (6-mer frequency, TF over GST control)
EHF
  binding signal: 1.41 fold enrichment (6-mer frequency, TF over GST control)
SPI1
  binding signal: 1.4 fold enrichment (6-mer frequency, TF over GST control)
SPIB
  binding signal: 1.55 fold enrichment (6-mer frequency, TF over GST control)
ELK3
  binding signal: 1.5 fold enrichment (6-mer frequency, TF over GST control)
FEV
  binding signal: 1.46 fold enrichment (6-mer frequency, TF over GST control)
ETV5
  binding signal: 1.71 fold enrichment (6-mer frequency, TF over GST control)
HSF1
  binding signal: 1.33 fold enrichment (6-mer frequency, TF over GST control)
SPIC
  binding signal: 1.19 fold enrichment (6-mer frequency, TF over GST control)
ELF4
  binding signal: 1.35 fold enrichment (6-mer frequency, TF over GST control)
ELK4
  binding signal: 1.33 fold enrichment (6-mer frequency, TF over GST control)
ETV2
  binding signal: 1.42 fold enrichment (6-mer frequency, TF over GST control)
ELF3
  binding signal: 1.35 fold enrichment (6-mer frequency, TF over GST control)
CRX
  binding signal: 1.55 fold enrichment (6-mer frequency, TF over GST control)
ETV1
  binding signal: 1.43 fold enrichment (6-mer frequency, TF over GST control)
